A selection: hits, their analogues and other compounds. The true share with any hit is near 19%.
KB-V1 cytotox: qHTS assay for MDR1-selective chemotherapeutics: Primary screen using the drug-selected MDR subline cells KB-V1; KB-V1 MDR cells viability, CellTiter-Glo, 72 h; Potency, µM (top dose mostly 46.1 µM), hits mostly cytotoxic; actives 3.4% (n = 400,000); AID 1347076, 2019; also: nearly all actives have a fitted effect of over 60% in size
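KB-V1 cells (P-gp-expressing MDR subline of KB-3-1) in phenol-red-free DMEM with 10% FBS were exposed to library compounds over a concentration series for 72 h at 37 degrees C. Viability read by CellTiter-Glo luminescence; concentration-effect curves fitted after normalization.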
HT1080 IDH1KD tx: qHTS for induction of synthetic lethality in tumor cells producing 2HG: qHTS for the HT-1080-IDH1KD cell line; HT-1080 IDH1 knockdown viability, ATP luminescence, 48 h; Potency, µM (titrated, usually from 46.1 µM), without a hit: at the top dose activity, negative = toxicity, actives largely listed as cytotoxic; actives 2% (n = 360,000);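 also: 0% = DMSO wells and -100% = cell-free medium wells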
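% activity derives from luminescence (CellTiter-Glo), normalised to DMSO and no-cell wells. HT-1080-IDH1KD cells, 750/well, had 48 h compound exposure at 37 °C.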
HT1080NT lethal: qHTS for induction of synthetic lethality in tumor cells producing 2HG: qHTS for the HT-1080-NT fibrosarcoma cell line; Potency, µM (titrated, usually from 46.1 µM), for inactives: at the highest dose activity, negative = less viability, usual class: cytotoxic; actives 1.6% (n = 360,000); HT-1080-NT fibrosarcoma viability, CellTiter-Glo ATP luminescence, 48 h;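 also: NT is the 2HG producing partner of a matched IDH1 knockdown line; 0% = DMSO-treated cells and -100% = media-only wells without cells; nearly all actives have a fitted effect of over 55% in size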
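Read-out is CellTiter-Glo luminescence after 10 minutes at room temperature, following 48 hours' compound treatment of HT-1080-NT cells (750 cells/well, RPMI, 5% FBS, 37 degrees C).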
DT40 TDP1 CPT: qHTS for Inhibitors of human tyrosyl-DNA phosphodiesterase 1 (TDP1): qHTS in cells in presence of CPT | actives 12% (n = 420,000) | Potency, µM (top dose mostly 46.2 µM), inactives show at the top dose activity change, negative = growth inhibition, usual class: inhibitors | chicken DT40 Tdp1-/-;hTDP1 cells + 20 nM CPT, ATP luminescence, 48 h; also: nearly all actives have a fitted effect of over 55% in size
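Chicken DT40 Tdp1-/- cells stably complemented with human TDP1 were seeded at 400 cells/well in medium containing 20 nM camptothecin, exposed to pin-transferred compounds, and grown at 37 °C for at least 48 hr. Viability was read as ATP luminescence.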
TDP1 cell noCPT: qHTS for Inhibitors of human tyrosyl-DNA phosphodiesterase 1 (TDP1): qHTS in cells in absence of CPT. DT40 Tdp1-/- hTDP1 cells, no CPT, ATP luminescence, 48 h. Potency, µM (top dose mostly 46.2 µM), without a hit: at the highest dose activity change, negative = growth inhibition, actives largely listed as inhibitors. actives 15% (n = 420,000). AID 686978, 2013; also: nearly all actives have a fitted effect of over 55% in size
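Chicken DT40 Tdp1-/- cells complemented with human TDP1, screened without camptothecin (DMSO vehicle only), 400 cells/well. Compounds pin-transferred, cells incubated at 37 °C for at least 48 hr. Growth read as ATP-dependent luminescence (CellTiter-Glo, 30 min at RT).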
KB-3-1 tox: qHTS assay for MDR1-selective chemotherapeutics: Primary screen using the parental adenocarcinoma cell KB-3-1 | actives 1.4% (n = 400,000) | KB-3-1 viability, CellTiter-Glo ATP luminescence, 72 h | Potency, µM (series often up to 46.1 µM), most hits filed as cytotoxic | AID 1347075, 2019; also: nearly all actives have a fitted effect of over 60% in size
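Multi-concentration cytotoxicity screen in KB-3-1 cells grown in DMEM lacking phenol red with 10% FBS. After 72 h at 37 °C with compound, ATP-dependent luminescence was recorded.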
* marks the source's active call; other numbers are inactive results; i = inactive; ? = inconclusive; · = not tested or not shown; [ ] = dose if it differs, or a comment. Calls follow the shape of the dose curve; as a rule, active = well fitted curve in the direction sought with a large enough effect; inconclusive = small, poorly fitted or top-dose-only effect, or another doubt; inactive = no such curve, though single readings can be large; an effect the other way counts as inactive or inconclusive. Unless noted, % is scaled to controls: 0 for no effect and ±100 for the full control effect; potency is read from the fitted curve at half-maximal effect.

SMILES | KB-V1 cytotox | HT1080 IDH1KD tx | HT1080NT lethal | DT40 TDP1 CPT | TDP1 cell noCPT | KB-3-1 tox
COc1ccccc1NC(=O)N1CCOc2ccccc21 | i | · | · | -35.2% | -13.4% | i
CCOc1ccc(N(CC(=O)Nc2cccc(F)c2)S(=O)(=O)c2c(C)noc2C)cc1 | ? | ? | ? | ? | 20.6µM* | 20.6µM*
CC(=O)OC(C)(C)/C=C/C(=O)[C@](C)(O)C1[C@H](O)C[C@@]2(C)C3CC=C4C(C=C(O[C@@H]5O[C@H](CO)[C@@H](O)[C@H](O)[C@H]5O)C(=O)C4(C)C)[C@]3(C)C(=O)C[C@]12C (some centres undefined) | ? | 23.1µM* | ? | 1.64µM* | 1.84µM* | ?
CCOC(=O)C1(Cc2cccc(OC)c2)CCN(Cc2cccc3cnccc23)CC1 | i | -19.4% | -9.5% | 18.4µM* | ? | i
CCCNC(=O)C1(C)CCN1C(=O)c1cc(C)n(C)n1 (centres undefined) | i | 19.4% | 15.3% | 3.4% | 5.7% | i
Cc1cc(C)n2c(Nc3c(C)cccc3C)c(-c3ccccn3)nc2n1 | ? | 18.4µM* | ? | 5.8µM* | 7.31µM* | ?
COc1ccccc1NC(=O)CSC1=Nc2ccccc2C2=NC(CCC(=O)NCCc3ccccc3)C(=O)N12 (centres undefined) | i | · | · | ? | 23.1µM* | i
C=CC[C@@H](CC(=O)N(CCO)Cc1ccccc1)C(=O)N[C@@H](COC(=O)[C@@H](CC=C)Cc1ccc(F)cc1)Cc1c[nH]c2ccccc12 | ? | ? | ? | ? | 16.4µM* | ?
CCc1ccccc1NC(=O)c1cc(S(=O)(=O)NCCc2ccc(OC)c(OC)c2)ccc1F | ? | · | · | 20.6µM* | 16.4µM* | i
Cc1ccc(C)c(N2CCN(C(=O)CCS(=O)(=O)c3cc4c(cc3Cl)NC(=O)CO4)CC2)c1 | 16.4µM* | · | · | · | · | ?
Cc1cc(C(=O)N/N=C/c2ccco2)c2ccccc2n1 | i | -23.8% | -14.9% | ? | ? | i
Cc1ccc(-c2cc(C(=O)N3N=C(C(F)F)CC3(O)C(F)F)c3ccccc3n2)cc1C (centres undefined) | ? | ? | ? | 18.4µM* | ? | i
Cc1cc(C)c2nc(C)cc(Nc3ccc(C(=O)N4CCOCC4)cc3)c2c1 | i | -4.0% | -0.9% | 5.2% | -22.8% | i
COc1ccc(C(=O)O)cc1S(=O)(=O)N1CCCc2ccccc21 | i | 10.4% | -0.2% | 8.1% | -2.7% | i
COc1ccc(C(CNC(=O)C(CCSC)NC(=O)c2ccccc2Cl)N2CCCCC2)cc1 (centres undefined) | 23.1µM* | -2.3% | -2.6% | -20.2% | -18.7% | i
C[C@@H]1ON(C)[C@H]2C[C@H]3c4[nH]c5ccc(-c6ccc7c(c6)OCO7)cc5c4CCN3C[C@@H]12 | ? | -26.6% | ? | ? | 20.6µM* | ?
O=C(NCCO)C(=O)Nc1cc2c3c(c1)CC(=O)N3CCC2 | i | 0.0% | -1.6% | -3.9% | ? | i
CC1=C(C(=O)N(C(C)C)C(C)C)CC(CC(=O)NCCCN(C)C)C(=O)N1Cc1ccc(C(C)(C)C)cc1 (centres undefined) | i | ? | ? | ? | ? | i
COc1ccc(NC(=O)c2ccc(CN3CCc4ccccc4C3)cc2)cc1OC | 8.2µM* | -16.7% | -24.3% | ? | -16.9% | ?
CC1=CC(C)(C)Nc2ccc(Cc3ccc4c(c3)C(C)=CC(C)(C)N4)cc21 | i | -17.4% | -15.1% | 20.6µM* | 20.6µM* | i
CCOC(=O)C1=CCC(c2ccccc2)N(S(=O)(=O)c2ccc(C)cc2)[C@H]1CC (some centres undefined) | ? | -29.7% | -25.0% | 20.6µM* | 16.4µM* | ?
COc1ccc(-c2cc(C(F)(F)F)nc(SCC(=O)NCc3cccs3)n2)cc1OC | ? | 0.1% | 0.2% | ? | ? | i
COC(=O)N/N=C/c1c[nH]c2ccccc12 | i | 14.9% | 8.7% | 0.8% | -2.2% | i
O=C(CCSc1nc(-c2ccco2)cc(C(F)(F)F)n1)Nc1cccc(O)c1 | i | · | · | ? | ? | i
COc1cccc(C(=O)Nc2nc(-c3nnn(-c4cccc(Cl)c4C)c3C)ns2)c1 | i | · | · | ? | ? | 14.6µM*
SMILES | KB-V1 cytotox | HT1080 IDH1KD tx | HT1080NT lethal | DT40 TDP1 CPT | TDP1 cell noCPT | KB-3-1 tox
O=C(COC(=O)CNS(=O)(=O)c1c(Cl)cccc1Cl)Nc1cccnc1Cl | i | 9.0% | 5.5% | -18.6% | -18.7% | i
Cc1ccc(S(=O)(=O)N2CCOCC2)cc1C(=O)N1CCc2ccccc21 | i | -13.9% | -8.3% | -0.8% | ? | i
C/C(=N\Nc1nc(-c2cc(C)ccc2C)cs1)c1cc2ccccc2oc1=O | i | 16.2% | 9.0% | -3.3% | 0.5% | i
COc1cc2[nH]c(=O)n(CCCC(=O)N3CCN(c4cccc(C(F)(F)F)c4)CC3)c(=O)c2cc1OC | i | · | · | 4.61µM* | 2.31µM* | i
Cc1cc2c(cc3c(SCc4ccccc4Cl)nnc(C)n32)o1 | i | · | · | ? | ? | i
COC(=O)c1csc(-c2ccc(CO)o2)n1 | i | 0.0% | ? | -8.9% | -12.7% | i
COc1ccccc1NC(=O)CSC1=Nc2ccccc2C2=NC(CC(=O)NCc3ccco3)C(=O)N12 (centres undefined) | i | · | · | ? | ? | i
COc1cc(C)c(NC(=O)c2cccc(S(=O)(=O)N3CCCC3)c2)cc1OC | i | 12.4% | -1.3% | -14.7% | -17.2% | i
CCOC(=O)C1(Cc2cccc(OC)c2)CCCN(C(=O)c2ccccc2C)C1 (centres undefined) | ? | -20.6% | -14.9% | ? | 16.4µM* | i
COc1cccc(-c2cncnc2NCc2ccc(OC)cc2OC)c1 | · | · | · | ? | 16.4µM* | ·
COc1cc(-c2noc(CCCC(=O)Nc3cccnc3)n2)cc(OC)c1OC | ? | 5.0% | -0.6% | 15.8% | -4.3% | i
COc1cc2ccccc2cc1C(=O)N1CCCC1 | i | -0.5% | 20.5% | -0.6% | 0.3% | i

From PubChem
